High-throughput results deposited in PubChem by The Scripps Research Institute Molecular Screening Center.
hgDAF12 agonist: H. glycines DAF-12 receptor agonists, primary screen, cell-based, luminescence, HEK293, GAL4 fusion, UAS-luciferase | Nuclear hormone receptor DAF-12 (Heterodera glycines), GAL4 fusion | HEK293 GAL4-hgDAF12 UAS-luciferase reporter, agonist luminescence; normalized to butyrate control | activation, % at 6.8 µM | 370,000 tested, 1.8% active | AID 687014, 2013;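 active = activation above a cutoff set at the mean of all screened compounds plus 3 SD, cut at about 10% in these data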;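 note: 0% = DMSO wells and 100% = sodium butyrate wells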
SMARCA2 activ: SMARCA2 (BRM) function activators, primary screen, cell-based, luminescence, high throughput; MG213 cells, MMTV-luciferase reporter, dexamethasone, overnight; activation, % at 9.1 µM; 370,000 tested, 1% active; in the data active = activation above about 7.8%;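 note: 0% = vehicle wells and 100% = reference activator wells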
DAX1 inh-1: DAX1 (NR0B1) inhibitors on StAR promoter, primary screen, cell-based, luminescence, SF-1 (NR5A1), full-length DAX-1; HEK293T StAR-luciferase reporter, SF-1/DAX-1 repression relief; AID 652010, 2013; inhibition, % at 6.8 µM; 370,000 tested, 1.1% active;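 active = inhibition above the mean over all tested compounds plus 3 SD, cut at about 3.6% in these data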;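 note: 0% = DAX-1 cells with DMSO and 100% = cells lacking DAX-1 with DMSO; higher inhibition means more luminescence from relief of DAX-1 repression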
hcDAF-12 act: H. contortus DAF-12 nuclear receptor activators, primary screen, cell-based, luminescence, HEK293, lit1-tk-luc reporter. HEK293 hcDAF-12 lit1-tk-luc reporter; 0% DMSO, 100% Δ7-dafachronic acid. activation, % at 6.8 µM. 370,000 tested, 1.4% active;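 active = activation above the mean of all tested compounds plus 3 SD, cut at about 5.5% in these data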;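 note: 100% = response to 3 µM Δ7-dafachronic acid high control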
ssDAF-12 act: S. stercoralis DAF-12 nuclear receptor activators, primary screen, cell-based, luminescence, HEK293, GRIP1 co-expression, lit1-tk-luc; 370,000 tested, 1% active; activation, % at 6.8 µM; HEK293 ssDAF-12/GRIP1 lit1-tk-luc reporter; % of 3 µM dafachronic acid response; Nuclear hormone receptor DAF-12 (Strongyloides stercoralis);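 active = activation above the mean over all tested compounds plus 3 SD, cut at about 0.9% in these data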;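 note: 0% = DMSO-only wells and 100% = 3 µM delta7-dafachronic acid wells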
DAX1 inh-2: DAX1 (NR0B1) inhibitors, primary screen, cell-based, HEK293, Gal4-DAX1, luciferase luminescence; HEK293 Gal4-DAX1 luciferase reporter; inhibition, % at 6.75 µM; Nuclear receptor subfamily 0 group B member 1 (Homo sapiens), P51843; AID 504766, 2011; 340,000 tested, 0.99% active;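 active = inhibition above the mean over all tested compounds plus 3 SD, cut at about 4.2% in these data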;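 note: 0% = DAX1-transfected cells with DMSO and 100% = empty-vector control cells with DMSO; inhibition shows as a rise in luminescence from relieved DAX1 repression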
Target sequence (P51843 207-470 limits assumed): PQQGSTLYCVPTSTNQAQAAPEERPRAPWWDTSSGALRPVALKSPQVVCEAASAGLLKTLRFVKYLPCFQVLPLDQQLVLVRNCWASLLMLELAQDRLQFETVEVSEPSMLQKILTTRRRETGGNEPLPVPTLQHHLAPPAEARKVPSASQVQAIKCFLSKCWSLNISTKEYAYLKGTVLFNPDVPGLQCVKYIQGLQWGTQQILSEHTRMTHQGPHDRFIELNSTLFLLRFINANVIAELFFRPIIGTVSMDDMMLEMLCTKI
SMARCA2 act conf: SMARCA2 (BRM) function activators, confirmation, cell-based, luminescence, triplicate | shares compounds with SMARCA2 activ | MG213 cells, MMTV-luciferase with dexamethasone, overnight; MG213 cells expressing E1A, Rb sequestered; DMSO wells 0%, reference activator 100% | activation, % at 9.1 µM | 3,500 tested, 30% active | AID 652260, 2013;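 active = activation above its plate's cutoff, the mean activation of tested wells plus 3 SD, cut at about 7.9% in these data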
GAL4-VP16 Luc: GAL4-VP16 luciferase reporter activation, counter-screen for SMARCA2 (BRM) activator project, cell-based, pG5luc, luminescence, high throughput; activation, % at 9.1 µM; HEK293 GAL4-VP16 pG5luc reporter; scaled: DMSO wells 0%, SAHA wells 100%; AID 686939, 2013; 3,500 tested, 41% active; shares compounds with SMARCA2 activ;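 active = activation above the solvent-only control well mean plus 3 SD, averaged across control plates, cut at about 5.2% in these data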
LXRb hcDAF ctr: LXR agonists, Gal4 luciferase reporter, confirmation, counter-screen for hcDAF-12 agonist project, cell-based, luminescence, HEK293, H. contortus campaign; shares compounds with hcDAF-12 act; AID 743027, 2013; 3,400 tested, under 10 active; HEK293 Gal4-LXR tk-luc reporter, 24 h; normalized: DMSO 0%, positive control 100%; activation, % at 6.8 µM;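 active = mean percent activation of the reporter above a cutoff set as the average over tested compounds plus their standard deviation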
hcDAF12 conf: H. contortus DAF-12 receptor agonists, confirmation, cell-based, luminescence, HEK293, lit1-tk-luc, triplicate; shares compounds with hcDAF-12 act; HEK293 hcDAF-12 lit1-tk-luc reporter; % of Δ7-dafachronic acid response; activation, % at 6.8 µM; 3,400 tested, 61% active; AID 743032, 2013;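 active = mean activation across triplicate tests above the threshold derived from the earlier primary screen, cut at about 5.5% in these data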;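 note: 0% = DMSO only wells and 100% = 3 µM Δ7-dafachronic acid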
hgDAF12 conf: H. glycines DAF-12 receptor agonists, confirmation, cell-based, luminescence, HEK293, GAL4-LBD fusion; shares compounds with hgDAF12 agonist; HEK293 GAL4-hgDAF12 luciferase reporter, agonist mode; percent of butyrate response; activation, % at 6.8 µM; 3,300 tested, 80% active; AID 743050, 2013;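 active = mean activation over triplicate wells above the hit cutoff derived from the earlier primary screen, cut at about 11% in these data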;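 note: 0% = DMSO low control and 100% = 2 mM sodium butyrate high control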
LXRb DAF12 ctr: LXR agonists, Gal4 luciferase reporter, confirmation, counter-screen for hgDAF-12 agonist project, cell-based, luminescence, HEK293, H. glycines campaign | shares compounds with hgDAF12 agonist | 24 h | activation, % at 6.8 µM | 3,300 tested, under 10 active;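 active = mean activation of the triplicate above a set limit carried over from the primary screen, none filed active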
Starred values were filed as active, the others as inactive; x = no result shown. Rows were chosen to be rich in hits. Some 4.8% of all compounds tested hit in one or more screens of this group.

SMILES | hgDAF12 agonist | SMARCA2 activ | DAX1 inh-1 | hcDAF-12 act | ssDAF-12 act | DAX1 inh-2 | SMARCA2 act conf | GAL4-VP16 Luc | hgDAF12 conf | LXRb DAF12 ctr | others
O=C(N/N=C/c1ccc(Br)s1)c1ccccn1 | 14.3* | 10.6* | 4.5* | 8.2* | 0.6 | 2.1 | 14.2* | 9.0* | 13.5* | 0.8 | LXRb hcDAF ctr=0.8;hcDAF12 conf=3.5
O=C(CNC(=O)c1ccccc1)OCc1nc2ccccc2s1 | 8.4 | 13.6* | 0.4 | 7.5* | 1.0* | 0.6 | 4.7 | 6.3* | x | x | LXRb hcDAF ctr=0.5;hcDAF12 conf=6.4*
Cc1ccc2nc(SCn3nnc4ccccc4c3=O)[nH]c2c1 | 24.1* | 8.4* | 4.1* | 9.8* | 1.8* | 4.1 | 8.1* | 13.1* | 16.0* | 0.6 | LXRb hcDAF ctr=1.2;hcDAF12 conf=10.4*
CCCCOc1ccc(C(=O)N/C(=C\c2ccc(OC)cc2)C(=O)OCc2ccco2)cc1 | -1.9 | 1.4 | -0.3 | -1.6 | -1.1 | 0.4 | x | x | x | x
Cc1ccc(C(=O)Nc2nc(-c3cccnc3)cs2)o1 | 2.3 | 0.7 | 0.8 | 0.7 | -0.8 | -0.1 | x | x | x | x
Cc1ccc(CCNC(=O)C2CCN(S(=O)(=O)c3c(C)nn(C)c3C)CC2)cc1 | 1.0 | 0.1 | 1.1 | 3.2 | -1.4 | 0.0 | x | x | x | x
COc1cc(/C=C2\SC(=S)N(Nc3ccccc3)C2=O)ccc1O | 14.0* | 8.2* | 1.8 | 4.9 | -0.7 | 1.4 | 7.2 | 10.7* | 14.7* | 0.9
Cc1cccc(/C(N)=N/OC(=O)c2ccco2)c1 | 18.1* | 9.3* | 3.7* | 6.6* | 1.4* | 1.4 | 18.6* | 11.4* | 19.5* | 1.0 | LXRb hcDAF ctr=1.0;hcDAF12 conf=3.7
Cc1ccc(C(=O)Nc2ccsc2C(=O)O)cc1 | 6.1 | 7.1 | 1.9 | 5.3 | -0.2 | 0.9 | x | x | x | x
Cc1cc(C(=O)CSc2ncccn2)c(C)n1Cc1ccco1 | 17.1* | 9.9* | 3.5 | 5.5 | 0.9* | 0.5 | 9.9* | 8.5* | 17.6* | 0.7
